High-throughput results: PubChem BioAssay, Center for Chemical Genomics, University of Michigan
This is one part of a sample in which hits are shown more often than they occur.
Dicer inh: inhibitors of human Dicer processing of pre-microRNA; cat-ELCCA pre-miR-21 Dicer processing, chemiluminescence; active compounds read high; z-score at 25 µM; 47,000 compounds, 6% hits; AID 1347074; in the data active = z-score above about 3, passing the limit was not always enough;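 also: plate controls were vehicle for no effect and no enzyme for full effect; higher signal means more uncleaved substrate so more Dicer inhibition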
Numbers without * were called inactive.

SMILES | Dicer inh
c1ccc(-c2nsc(N3CCCC3)n2)cc1 | 3.01*
S=C(NC1CCCCC1)C(=S)NC1CCCCC1 | -1.07
Cc1cc(Nc2ccccc2)c2ccccc2n1 | 1.49
CCC(=O)Oc1cc(C)c2sc3ccccc3c(=O)c2c1 | 4.43*
Cc1ccc(/C=N/N=C2\SCC(=O)N2CC2CC2)cc1 | 2
CN(C)c1ncnc(N(C)C)c1[N+](=O)[O-] | -1.81
COCCOC(=O)C1=C(C)NC2=C(C(=O)CCC2)C1c1ccc(Cl)cc1 (centres undefined) | -0.53
Cc1ccc2oc3c(c(=O)c2c1)C(c1ccc(O)cc1)N(Cc1ccccc1Cl)C3=O (centres undefined) | -0.06
CC(C)(C)OC(=O)NCCNC(=O)C1CCN(c2nccc(C(F)(F)F)n2)CC1 | -1.01
O=C(Nc1ccc(Cl)cc1)c1cccnc1OCC(F)(F)F | -0.32
Cc1sc(N)nc1-c1ccc(CC(C)C)cc1 | -1.68
Cn1cnc(-c2ccccc2NC(=O)Nc2cccc(Cl)c2)n1 | 0.72
COc1cc(C2Oc3c(OC)cccc3C3CC(c4cc(C)ccc4O)=NN32)ccc1O (centres undefined) | 14*
CCN(CC)CCNc1nc2c(c(=O)[nH]c(=O)n2C)n1Cc1ccc(Cl)cc1 | -3.55
C/C(=N/OS(=O)(=O)c1ccccc1)c1nccs1 | -2.6
N#CC(=Nc1ccc(F)cc1)C1=C(O)c2ccccc2C1=O | 0.82
COc1ccc2c(c1)CCCN2C(=O)c1sc2ccccc2c1Cl | -1.13
CC1(C)CC(=O)C2=C(C1)Nc1nc(-c3cccc(Cl)c3)nn1C2c1ccc2c(c1)OCO2 (centres undefined) | 2.23
CCOC(=O)c1cc(C#N)c(Sc2n[nH]c(C(C)(C)C)n2)nc1C(F)(F)F | -0.66
CCOC(=O)N1CCN(CC(O)COc2cc(C)ccc2C(C)C)CC1 (centres undefined) | 3.48*
Cc1cc(NC(=O)CSc2nc(-c3ccccc3)c(C#N)c(=O)[nH]2)no1 | 0.24
CCOC(=O)c1sc(/S(C)=N/S(=O)(=O)c2ccc(C)cc2)c2c1CCC=C2 (centres undefined) | -0.79
COc1ccc(-c2ncnn2-c2sc3c(c2C#N)CCCC3)cc1OC | -5.02
CCCC[C@@]1(C2CCCC2)Cc2cc(OCC(=O)O)c(Cl)c(Cl)c2C1=O | 3.95*
COC(=O)C1=C(O)CSC1=Nc1ccccc1 | 0.42
SMILES | Dicer inh
COC(=O)c1ccc(OCC(O)Cn2c(C)[n+](C)c3ccccc32)cc1 (centres undefined) | 0.87
CN(C)NC(=S)Nc1cccc(C(F)(F)F)c1 | -1.3
COc1ccc(N2C(=O)CC(NCCc3c[nH]c4ccc(Cl)cc34)C2=O)cc1 (centres undefined) | -0.9
CC1CN(C(=O)c2cc3n(n2)C(C(F)(F)F)CC(c2ccco2)N3)CC(C)O1 (centres undefined) | 1.73
COc1cccc2c1OC(C(C)C)N1N=C(c3cc(Cl)ccc3O)CC21 (centres undefined) | 1.11
CCOc1ccccc1C1C2=C(CCCC2=O)Nc2nc(-c3cccc(C)c3)nn21 (centres undefined) | 0.05
CCc1ccc(S(=O)(=O)Nc2ccc(-c3cn4cccc(C)c4n3)cc2)cc1 | 7.21*
O=[N+]([O-])c1cccnc1Sc1cccs1 | -0.46
O=c1nc2sccn2c2ncccc12 | -0.5
CCN1C(=O)C2(/C(=C(/O)c3ccc(OC)cc3)C(=O)C(=O)N2CCN(C)C)c2ccccc21 (centres undefined) | 4.29*
CC1CC(=O)N(C)c2ccccc2S1(=O)=O (centres undefined) | 3.95*
O=C(O)C1CCN(c2c(-c3ccccc3)c3cc(Cl)ccc3[nH]c2=O)CC1 | -0.45
CC1(C)SC(C(=O)O)N[C@H]1C(=O)O (some centres undefined) | 3.1*
CCCCn1c(NCc2ccco2)nc2ccccc21 | 0.34
Clc1ccc(CSc2ncc(-c3ccc(Cl)cc3)[nH]2)cc1 | 0.75
COc1ccc(CNC2(NC(=O)c3ccc(C(F)(F)F)cc3)C(=O)c3ccccc3C2=O)cc1 | 0.66
COC(=O)c1ccc(OC(=O)c2cccnc2)cc1 | 1.56
CCOc1ccc(C(c2c[nH]c3ccccc23)c2c[nH]c3ccccc23)cc1 | 3.4*
CCOC(=O)c1sc(Nc2nc(C)cc(OC)n2)nc1C | 0.13
Cc1cccc(OCc2nc(C#N)c(NCc3ccc4c(c3)OCO4)o2)c1 | 0.57
CCOc1ccccc1C(c1c(C)[nH][nH]c1=O)c1c(C)[nH][nH]c1=O | -6.8
CC(C)(C)NC(=O)c1cnn2c1NC(c1ccc(F)cc1)CC2C(F)(F)F (centres undefined) | 1.55
CCOC(=O)c1c(NC(=O)CCC(=O)O)sc2c1CCCCC2 | -0.71
CC(C)NC(=O)C(=O)NCC1CCCO1 (centres undefined) | 0.7
COc1ccc(C2CC(=O)c3cnc(N4CCN(Cc5ccc6c(c5)OCO6)CC4)nc3C2)cc1 (centres undefined) | 1
SMILES | Dicer inh
CCOC(=O)CSc1ccc2c3c(cccc13)C(=O)N(CCc1ccc(OC)c(OC)c1)C2=O | 2.09
CCCCCn1c(NC2CCCCC2)nc2c1c(=O)[nH]c(=O)n2C | 0.14
O=C1CC(Sc2ccc(Cl)cc2)C(=O)N1c1ccc(F)cc1F (centres undefined) | -1.63
CC1(C)CC(=O)C2=C(C1)Nc1cc3c(cc1C2c1ccc(Cl)cc1)OCO3 (centres undefined) | 2.53
CC1c2ccsc2CCN1C(=O)NC(=O)c1ccccc1Cl (centres undefined) | 0.15
CC(C)(O)C(=O)OCC(=O)c1ccc(Cl)cc1 | 0.8
Cc1c(Cl)cccc1NC(=S)N1C(C)CCCC1C (centres undefined) | -0.76
C=CCNc1nc(C2(C)CC3(CC(COCC(C)C)OC3=O)C(=O)O2)cs1 (centres undefined) | 3.12*
O=c1c(-c2ccc(O)cc2)coc2cc(O)cc(O)c12 | -1.4
COC(=O)COc1ccc2c(=O)c(Oc3ccccc3Br)c(C(F)(F)F)oc2c1 | 3.52*
COC(=O)CN(C#N)c1nc(C)cc(OC)n1 | -0.77
COc1cccc(C2Nc3ccccc3-c3nnc(SC)nc3O2)c1 (centres undefined) | 0.57
O=C(NCCN1CCNC1=O)Nc1ccc(OCc2ccccc2)cc1 | 1.94
COc1cc(/C=C/c2cc(C(F)(F)F)[nH]c(=O)n2)ccc1OCc1ccccc1F | -0.94
CCc1cc2c[n+](C3CCCCC3)sc2s1 | -1.15
O=C(Nc1nc2ccccc2n1CCN1CCCCC1)C1CCCCC1 | -4.07
CN(C)CCCN1C(=O)C(=O)/C(=C(\O)c2ccc(F)cc2)C12C(=O)N(C)c1ccccc12 (centres undefined) | 2.55
CC1=C(C(=O)OCC(C)C)C(c2ccc(F)cc2)C2=C(CC(c3ccccc3)CC2=O)N1 (centres undefined) | 0.98
CCc1nc(N)ncc1-c1nnnn1-c1ccc(C)cc1 | -0.85
COc1ccc(C2Oc3c(OC)cccc3C3CC(c4cc(C)ccc4O)=NN32)cc1O (centres undefined) | 2.62
N#CCSc1ccc(Cl)cc1Cl | -0.18
COc1ccc(OC)c(C2SCCN2S(=O)(=O)c2ccc3ccccc3c2)c1 (centres undefined) | 5.47
CC12N=NCC1C(=O)N(c1ccc(Cl)cc1)C2=O (centres undefined) | 3.05*
CN1c2ccsc2C(=O)/C(=C\Nc2ccccc2Cl)S1(=O)=O | -0.04
COC(=O)/C=C1/NCC(OC(=O)c2ccc(C(C)(C)C)cc2)CNC1=O (centres undefined) | 4.36*
SMILES | Dicer inh
CCOc1ccc(-c2ncnn2-c2ccc(C)c(Cl)c2)cc1 | -1.26
O=c1[nH]cnc2scc(-c3cccs3)c12 | -1.48
CC1Sc2ccc(Cl)cc2C(=O)/C1=C/c1ccc(C(F)(F)F)cc1 (centres undefined) | 0.23
O=C1OC(/C=C/c2ccccc2)=NC/1=C/c1cccc2ccccc12 | 3.48*
CCO/C=C1/SC(=S)N(c2cc(OC)cc(C(F)(F)F)c2)C1=O | -2.21
O=C(Nc1ccc(Cl)cc1)Nc1cc(Cl)sc1Cl | 4.67*
